# Compound activity: PubChem, National Center for Advancing Translational Sciences (NCATS)
# Only some compounds are listed: those with a hit (about 3.8% of all), similar ones and a draw of the others.
# KAT2A inh: inhibitors of human GCN5L2 histone acetyltransferase; AID 504327; 0.21% of 390,000 active; Potency, µM (titrated, usually from 58.9 µM), inactives show at the top dose activity change, negative = inhibition, most hits filed as inhibitors; GCN5L2 HAT assay, ThioGlo1 CoA-SH fluorescence; Q92830
#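 GCN5L2 (20nM final) in 50mM HEPES, 0.1mM EDTA pH 7.5, 0.01% Tween-20 was preincubated 15 min at room temperature with compound, then given ThioGlo1 (50uM), H3(1-25) peptide (75uM) and acetyl-CoA (70uM); CoA-thiol fluorescence (Ex340/Em540) was read at 0 and 20 min.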
# TrxR1 inh: rat TrxR1 inhibition | recombinant rTrxR1, NADPH fluorescence consumption, selenite substrate | Potency, µM (titrated, usually from 114 µM), for inactives: top-dose activity change, negative = inhibition, actives largely listed as inhibitors | 1% of 390,000 active | AID 588453; further: nearly all actives have a fitted effect of over 65% in size
#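 Rat TrxR1 (90 nM in the dispensed reagent) was pre-reduced with 400 uM NADPH for 5 min at room temperature, then incubated with compound for 15 min. After 400 uM selenite was added, NADPH fluorescence (Ex 340/Em 450 nm) was followed for 8 min.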
# GLS inh: inhibitors of human glutaminase (GLS). Potency, µM (titrated, usually from 45.5 µM), for the others: at the top dose activity change, negative = inhibition, actives largely listed as inhibitors. 0.21% of 410,000 active. GLS enzymatic activity, qHTS titration. AID 624170. O94925
# Target sequence (O94925 whole entry, looked up): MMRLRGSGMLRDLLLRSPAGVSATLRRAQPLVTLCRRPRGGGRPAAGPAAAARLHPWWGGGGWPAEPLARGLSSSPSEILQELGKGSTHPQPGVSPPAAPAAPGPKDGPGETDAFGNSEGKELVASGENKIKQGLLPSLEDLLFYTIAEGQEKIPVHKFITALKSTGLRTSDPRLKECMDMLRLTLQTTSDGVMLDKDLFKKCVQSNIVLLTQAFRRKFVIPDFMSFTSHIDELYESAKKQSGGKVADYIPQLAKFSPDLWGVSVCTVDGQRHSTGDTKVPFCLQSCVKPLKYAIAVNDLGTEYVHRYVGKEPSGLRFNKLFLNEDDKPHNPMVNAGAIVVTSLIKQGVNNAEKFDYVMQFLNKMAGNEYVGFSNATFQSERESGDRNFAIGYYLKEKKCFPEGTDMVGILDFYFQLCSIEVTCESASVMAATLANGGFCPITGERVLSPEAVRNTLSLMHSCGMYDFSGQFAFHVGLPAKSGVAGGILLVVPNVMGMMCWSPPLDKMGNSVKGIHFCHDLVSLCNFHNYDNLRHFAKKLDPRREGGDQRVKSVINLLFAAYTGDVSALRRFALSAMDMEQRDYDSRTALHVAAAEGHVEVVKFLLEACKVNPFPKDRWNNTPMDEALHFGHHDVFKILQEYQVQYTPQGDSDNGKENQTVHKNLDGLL
#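 hKGA; 45 mM KH2PO4 pH 8.2 + 0.02% Tween-20; cpd via pin tool; 1 mM Gln soln; GluOx/HRP/Amplex Red; RT 30 min; fluor. t0 & final.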
# VDR inh: inhibitors of human vitamin D receptor; P11473; VDR-SRC2-3 peptide fluorescence polarization, 2 h; Potency, µM, without a hit: max response, negative = inhibition, most hits filed as inhibitors; 0.93% of 400,000 active
#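 The screen uses fluorescence polarization to detect compounds that interfere with recruitment of the SRC2-3 coactivator peptide to VDR; plates are read after 2 h at room temperature.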
# TrxR1 substrate: is turned over as a substrate by rat TrxR1; O89049; 0.01% of 390,000 active; Potency, µM (series often up to 114 µM), for inactives: at the top dose activity change, negative = substrate turnover; purified TrxR1 substrate turnover, NADPH consumption readout; further: nearly all actives have a fitted effect of over 50% in size
#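 Rat TrxR1, dispensed at 90 nM, was prereduced with 400 uM NADPH (final) for 5 min at ~22 deg C, then incubated with compound 15 min before 400 uM selenite. A first-read NADPH fluorescence drop versus no-compound background flagged substrates.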
# Sfp PPTase inh: inhibitors of Bacillus subtilis Sfp phosphopantetheinyl transferase; Q9F4F7; Biochemical Sfp PPTase activity, qHTS; Potency, µM, for the others: largest response in the series, negative = inhibition, actives largely listed as inhibitors; 3.5% of 310,000 active; AID 1490;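 further: the enzyme is Sfp with the accession as filed and its product quenches rhodamine fluorescence; 0% = enzyme reaction without inhibitor and -100% = no enzyme wells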
#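 After 15 min at room temperature with compound, 15 nM Sfp received 5 uM rhodamine-CoA plus 12.5 uM BHQ-2-ybbR (50 mM Hepes pH 7.6, 10 mM MgCl2). Rate came from the fluorescence difference over 30 min, ex 525/em 598 nm.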
# * marks the source's active call; other numbers are inactive results; ? = inconclusive; nt = no result given; ! = not confirmed by another sample; [ ] = dose if it differs, or a comment. The call rests on the fitted dose curve; in most records, active means well fitted curve in the direction sought with a large enough effect; inconclusive means small, poorly fitted or top-dose-only effect, or another doubt; inactive means no such curve, though single readings can be large; an effect the other way counts as inactive or inconclusive. Unless noted, on the % scale 0 is the no-effect control and ±100 the full control effect; potency means the concentration at half of the fitted maximal effect.
SMILES,KAT2A inh,TrxR1 inh,GLS inh,VDR inh,TrxR1 substrate,Sfp PPTase inh
OCCNc1nc(Nc2ccccc2)nc2ccccc12,-3%,-11%,3%,-4%,-4%,-3%
O=C(Cn1cc([N+](=O)[O-])ccc1=O)N1CCCc2ccccc21,-18%,6%,3%,-13%,-4%,nt
O=c1c(CCc2ccccc2)nc2cnc(N3CCOCC3)nc2n1Cc1cccs1,-4%,nt,nt,13%,nt,12%
C=CCn1c(O)c(N=NC(=O)CNC(=O)/C=C/c2ccco2)c2ccccc21,-14%,14µM*,-21%,-5%,-2%,?
Cc1cc(O)c(C(C)C)cc1N=Cc1ccccc1O,-5%,-21%,25%,40µM*,-9%,14µM*
COc1ccc(Nc2cc(C)nc(NCc3ccccc3)n2)cc1,2%,20%[57.1 µM],0%,15%,8%[57.1 µM],32µM*
O=C(CCl)N(Cc1ccccc1)c1ccccc1,-7%,?,-3%,-6%,1%,11%
CN(C)c1ccc(NC(N)=S)cc1,-3%,-13%[57.1 µM],14µM*,-13%,3%[57.1 µM],-20%
Cc1ccccc1CN1C(=O)C(C)S/C1=N/N=C/c1ccco1 (stereo not drawn),-20%,?,2%,8%,-1%,79µM*
CCOC(=O)c1c[nH]c2c(Cl)ccc(Cl)c2c1=O,-1%,-4%[57.1 µM],5%,9%,-12%,8%
c1ccc2c(C3=NNC(=NC4CC4)SC3)c[nH]c2c1,-1%,-17%,14%,?,-6%,?
N#C/C(=C\c1ccc(-c2ccccc2)cc1)c1nc(-c2ccco2)cs1,26%,1%,-12%,-11%,-5%,6%
CC1CCC(C(C)C)C(OC(=O)COC(=O)c2cc(O)ccc2N)C1 (stereo not drawn),-12%,5%,4%,-25%,36%,-3%
Cc1ccccc1-c1noc(CCC(=O)NCc2ccco2)n1,-11%,-17%[57.1 µM],0%,-19%,-2%[57.1 µM],-13%
Cc1c(Cl)cccc1NC(=O)CCC(=O)N/N=C/c1ccc[nH]1,13%,-21%,5%,-12%,-9%,45µM*
COc1ccccc1CN1C(=O)CNC1=S,22%,3%,6%,4%,2%,7%
COc1ccc2c(c1)CC/C(=C\c1ccc(OC)c(Cn3nc(C)cc3C)c1)C2=O,-2%[0.501 µM],-15%,-6%,-8%,-16%,35µM*
O=C(c1ccccc1)c1ccc2nc(N3CCN(c4ccccc4)CC3)c3nncn3c2c1,-20%,19%,0%,-1%,6%,nt
O=[N+]([O-])c1cc([N+](=O)[O-])c2cc3ccccc3nc2c1,-4%,45µM*,-17%,?,4%,-6%
CC(=O)n1c(-c2ccccc2)c(CO)c2ccccc21,-6%,12%[57.1 µM],1%,-18%,6%[57.1 µM],16%
Cc1c(NC(=O)c2ccc(Cl)c(S(=O)(=O)N3CCOCC3)c2)c(=O)n(-c2ccccc2)n1C,0%,20%,-2%,9%,11%,3%
CCN(CC)CCCNC(=O)CCC(=O)NNc1nc2ccccc2c2nc(C)nn12,-4%,7%,29%,79µM*!,-2%,14%
Cc1sc(NC(=O)C2CCCCC2C(=O)O)c(C(N)=O)c1-c1ccc(C(C)(C)C)cc1 (stereo not drawn),-12%,26%[57.1 µM],16%,?,1%[57.1 µM],79µM*
Cc1cccc(NC(=O)CCSc2nc(C)cc(C)n2)c1,-6%,19%,1%,3%,4%,-10%
Cc1ccc(-n2c(N)c(C(=O)N3CCOCC3)sc2=S)cc1,?,-7%,-10%,89µM*,-4%,-90%
SMILES,KAT2A inh,TrxR1 inh,GLS inh,VDR inh,TrxR1 substrate,Sfp PPTase inh
CCOC(=O)C1=CCN(S(=O)(=O)c2ccccc2C)C1c1ccc(Br)cc1 (stereo not drawn),nt,nt,2%,nt,nt,nt
CCc1ccc2c(CN(C)Cc3ccccc3OC)cc(=O)oc2c1,-3%,-10%,5%,10%,-2%[57.1 µM],45µM*
COc1ccc(C(=O)CC(=O)C(=O)Nc2ccc(C)cc2Cl)cc1,0%,-12%[57.1 µM],8%,-20%,8%[57.1 µM],5%
Cc1cccc(/C=N/c2sc3c(c2C#N)CCN(Cc2ccccc2)C3)c1O,4%,2%[57.1 µM],-11%,-13%,3%,10%
O=C(CSc1ccccc1Cl)c1ccco1,-5%,?,-8%,?,-8%,5%
O=C(NC1(C(=O)NC2CCCCC2)CCCCC1)c1ccccn1,-9%,16%,6%,2%,10%,14%
CS(=O)(=O)Nc1ccc(C2=NN(S(C)(=O)=O)C(c3ccccc3)C2)cc1 (stereo not drawn),-3%,79µM*,-13%,-12%,163%,5%
O=C(CNC(=O)c1ccco1)N/N=C/c1ccccc1[N+](=O)[O-],-7%,16%,-2%,-12%,-2%,4%
CC(=O)C(=Cc1ccc(Cl)cc1)C(=O)c1ccccc1,nt,nt,-28%,nt,nt,nt
FC(F)(F)c1ccc(Cl)c(-n2c(Cc3cccs3)n[nH]c2=S)c1,-4%,-17%,?,2%,-5%,79µM*
Cc1nc2nc(-c3ccc(Cl)cc3)cn2nc1C,-2%,-11%,-6%,5%,31%,11%
CCCOc1ccc(CCc2n[nH]c(=S)n2-c2ccccc2)cc1,-1%,-8%[57.1 µM],10%,-7%,-3%[57.1 µM],-10%
CCC(CC)c1nnc(NC(=O)c2nc3nc(C)cc(C)n3n2)s1,-3%,-11%,7%,7%,-13%,56µM*
N#C/C(=C\c1ccc(O)c(O)c1)C(=O)NCCCCc1ccccc1,?,nt,nt,?,nt,79µM*
CCC(c1nnnn1-c1ccc2c(c1)OCCO2)N1CCN(c2ccc(OC)cc2)CC1 (stereo not drawn),nt,nt,47%,nt,nt,nt
Cc1ccc(NC(=O)CSc2ccc(-c3sc(-c4ccccc4)nc3C)nn2)cc1F,-8%,-8%,1%,10%,13%,nt
COCCNC(=S)NCCCNc1nc2cc3c(cc2cc1C#N)OCO3,-5%,105%,13%,-15%,292%,14µM*
COc1cc(/C=C/C(=O)c2ccc([N+](=O)[O-])o2)ccc1O,-13%,7.9µM*,-1%,?,-1%,nt
